A selection: hits, their analogues and other compounds. The true share with any hit is near 21%.
SARS PLP yeast: SARS-CoV PLP inhibition in yeast; S. cerevisiae expressing SARS-CoV PLpro, growth rescue; Potency, µM (series often up to 32.9 µM), for the others: top-dose activity, positive = growth rescue, usual class: activators; hit rate 0.19% among 330,000; further: potency means the concentration at half of the fitted maximal effect; 0% is about no effect; nearly all actives have a fitted effect of over 55% in size
Pf growth 96h: inhibits malaria parasite growth, 96 h | P. falciparum luciferase reporter growth, 96 h | Potency, µM (top dose mostly 28.7 µM), inactives show at the highest dose activity change, negative = inhibition, hits mostly inhibitors | hit rate 6.9% among 320,000; active means well fitted inhibition curve with a large enough effect; inconclusive means small, poorly fitted or top-dose-only effect, or another doubt; inactive means no such curve, though single readings can be large or run the other way; further: potency means the concentration at half of the fitted maximal effect; on the % scale 0 is the no-effect control and ±100 the full control effect
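Plates of compound plus infected erythrocytes (2% hematocrit, 0.05% parasitemia final) incubate 96 hours, 37 C, 5% CO2. Detection reagent added; reduced luminescence from the parasites' luciferase reporter flags inhibition.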
Shiga toxin inh: blocks Shiga toxin action in Vero cells; Vero cells, Shiga toxin protein synthesis inhibition reporter; inhibition, % at 38.7 µM; hit rate 9.2% among 290,000; AID 2315; in the data active means inhibition mostly above about 28%, no sharp cut-off; inactive means mostly below about 43%; further: 0% is about no effect
CHX counter: counter-screen for Shiga toxin inhibitors: cycloheximide protein synthesis inhibition; cell reporter, cycloheximide protein synthesis inhibition counterscreen; max response, %; hit rate 12% among 300,000; AID 2314; in the data active means max response mostly above about 13%, no sharp cut-off; inactive means mostly below about 14%; further: read at 38.3 µM for the half of the compounds with a filed dose; 0% is about no effect
NS1 function inh: inhibitors of influenza NS1 protein function | AID 2326 | Potency, µM (top dose mostly 46.1 µM), for inactives: at the top dose activity, positive = more growth | hit rate 0.4% among 270,000; further: potency means the concentration at half of the fitted maximal effect; actives are rising curves; nearly all actives have a fitted effect of over 50% in size
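In this qHTS, NS1 from influenza A is expressed in budding yeast, where it slows growth. Cells are switched from glucose to 2% galactose medium (pH 6.0, -URA), treated with compound, and growth recovery is read at OD600.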
Pf growth 48h: P. falciparum growth inhibition at 48 hours (one generation) | P. falciparum luciferase growth in erythrocytes, 48 h | Potency, µM (doses to about 28.7 µM), without a hit: top-dose activity change, negative = inhibition, hits mostly inhibitors | hit rate 5.9% among 310,000 | AID 504832; active means well fitted inhibition curve with a large enough effect; inconclusive means small, poorly fitted or top-dose-only effect, or another doubt; inactive means no such curve, though single readings can be large or run the other way; further: potency means the concentration at half of the fitted maximal effect; on the % scale 0 is the no-effect control and ±100 the full control effect
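Cell-based growth assay: transgenic P. falciparum expressing firefly luciferase, cultured in red cells within RPMI 1640 containing 0.5% w/v Albumax, 24 mM bicarbonate and gentamycin. A drop in luciferase activity indicates inhibition.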
* hit, by the source's call; u = inconclusive; x = no result shown; + = active, no number; [ ] = dose if it differs, or a comment. Unless noted, the call rests on the fitted dose curve.

SMILES | SARS PLP yeast | Pf growth 96h | Shiga toxin inh | CHX counter | NS1 function inh | Pf growth 48h
CCOc1c(OC(C)=O)ccc(/C=C/c2ccc3cccc(OC(C)=O)c3n2)c1[N+](=O)[O-] | 1% | 8.3µM* | + | 43* | -58% | 6.6µM*
O=C(COC(=O)C1C2CC3OC(=O)C1C3C2)Nc1ccccc1 (configuration not stated) | 2% | u | 17 | 16* | 1% | 9%
CCCSc1nnc(CSc2nc(C)cc(C)n2)n1C | 4% | 10µM* | -7 | 5 | x | -12%
CCCNC(=O)CCn1nc(-c2ccc(C)cc2)c2ccccc2c1=O | 0% | -8% | 7 | -1 | -5% | -16%[0.00184 µM]
CCSc1nnc(NC(=O)CSc2nnc(CNC(=O)c3cc(OC)c(OC)c(OC)c3)o2)s1 | 20% | u | -14 | -2 | 4% | 7%
COc1ccccc1N(C(=O)c1ccncc1)c1nc(-c2ccc([N+](=O)[O-])cc2)cs1 | -35% | u | 18 | 2 | 18% | 9.3µM*
CCCCC(=O)OCC(=O)Nc1ccc(SC(F)F)cc1 | -1% | 59%[5.75 µM] | 28 | 6 | -7% | 30%
COc1cccc(/C=C2\SC(=O)N(CCC(=O)N3CCC(C(=O)O)CC3)C2=O)c1 | 2% | u | -6 | -7 | -1% | 1%
O=[N+]([O-])c1ccccc1NCCNS(=O)(=O)c1ccc(Cl)cc1 | -5% | u | -8 | 3 | -21% | 45%
Cc1cccc(NC(=S)NNC(=O)c2ccco2)c1 | 1% | 21% | + | 23* | 3% | 6%
Cc1ccc(-c2nnc(-c3cccs3)o2)cc1 | 0% | -6% | 72* | 31* | -31% | 90%
O=C(OCCOc1ccccc1)c1n[nH]c2ccccc12 | -2% | 180% | 55* | 47* | -9% | 222%
COc1ccc([N+](=O)[O-])cc1NC1CCN(C(=O)c2cccs2)CC1 | 0% | u | -9 | -3 | 5% | u
CCN(CCn1cccn1)Cc1nc(-c2ccc(OC)cc2)no1 | 0% | u | 14 | 4 | -4% | 6%
O=C(NCCCNC(=O)c1ccccn1)c1ccc(Cl)cc1 | 0% | 4% | -4 | -3 | 5% | 4%
COc1ccc(-c2noc(CNS(=O)(=O)c3ccc(NC(C)=O)cc3)n2)cc1 | 2% | u | 6 | -3 | -4% | 3%
CC(=O)Cc1nsc(Nc2ccccc2)n1 | 9% | 15% | 20 | 12 | -2% | x
O=C(COc1ccc(Cl)cc1)NCc1nnc(SCC(=O)c2ccccc2)o1 | -5% | 4.1µM* | -6 | -3 | 11% | -6%
O=C(Cc1ccc(Cl)c(Cl)c1)Nc1ccc(S(=O)(=O)Nc2ncccn2)cc1 | 0% | 10% | -10 | -4 | -9% | 21%
c1cncc(CNc2cccc(-c3nc4ccccc4[nH]3)c2)c1 | -5% | 54% | + | 54* | 4% | 118%
O=C(OCC(=O)N1CCOCC1)c1c(Cl)ccc(Cl)c1Cl | 7% | 1% | 4 | -4 | -5% | -3%
O=C(/C=C/c1ccc2c(c1)OCO2)Nc1nc(-c2ccc(F)cc2)cs1 | 9% | u | -2 | 2 | 15% | 12%
COc1ccccc1OCCSc1ncnc2nc[nH]c12 | -2% | 12µM* | 19 | -2 | 2% | 4%
CCOC(=O)c1cc(-c2ccco2)nc2c1c(C)nn2CCC#N | -3% | u | -4 | 15 | 0% | 8.3µM*
CCC(C)(C)n1nnnc1CN1CCC(c2nc3ccc(C)cc3[nH]2)CC1 | -8% | 34% | -4 | -2 | -9% | x
CCc1ccc(CNC(=O)CCc2nnc(Cc3cccc(C(F)(F)F)c3)o2)nc1 | -1% | -6% | 11 | 0 | 0% | 0%
Cc1cc(Cl)c(S(=O)(=O)N2CCCCCC2)cc1OCC(=O)NC1CCCCC1 | -1% | 0.059µM* | 13 | 0 | -11% | x
O=S(=O)(Oc1ccc(Cl)cc1)c1ccccc1 | x | x | 21* | 21* | x | x
CC(=O)N1CCN(C2=NC(=O)C(=C3CCCCC3)S2)CC1 | -8% | -19% | 19* | 15 | 7% | u
CCOC(=O)C1=C(C)NC2=C(C(=O)C(C(=O)OCC)C(c3cccc(OC)c3)C2)C1c1ccccn1 (configuration not stated) | 4% | 5.9µM* | -12 | -3 | -10% | 8.3µM*
